# Screening data (PubChem BioAssay)
# RORgamma inh: inhibitors of mouse ROR gamma transcriptional activity; 310,000 compounds, 5.4% hits; P51450; Drosophila S2 Gal4-RORgamma UAS-luciferase reporter, 20 h; Potency, µM (doses to about 53.6 µM), inactives show at the top dose activity change, negative = inhibition, actives largely listed as inhibitors; AID 2551; further: potency means the concentration at half of the fitted maximal effect; nearly all actives have a fitted effect of over 60% in size
# Target sequence (P51450 whole entry, looked up, the tested form may be a part): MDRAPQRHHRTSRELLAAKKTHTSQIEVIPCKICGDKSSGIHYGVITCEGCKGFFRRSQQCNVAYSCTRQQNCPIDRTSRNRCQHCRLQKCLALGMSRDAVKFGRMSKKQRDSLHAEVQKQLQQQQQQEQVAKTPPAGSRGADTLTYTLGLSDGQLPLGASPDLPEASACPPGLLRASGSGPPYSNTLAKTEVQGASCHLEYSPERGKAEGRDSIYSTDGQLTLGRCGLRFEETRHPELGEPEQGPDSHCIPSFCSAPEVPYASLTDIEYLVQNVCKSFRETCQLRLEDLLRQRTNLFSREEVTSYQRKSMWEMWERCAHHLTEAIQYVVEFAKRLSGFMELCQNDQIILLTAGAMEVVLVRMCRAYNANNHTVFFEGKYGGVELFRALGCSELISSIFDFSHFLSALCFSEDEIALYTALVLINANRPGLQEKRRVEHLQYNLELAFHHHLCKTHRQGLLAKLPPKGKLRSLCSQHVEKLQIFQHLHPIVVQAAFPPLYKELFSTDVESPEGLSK
#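 Stable Schneider cell line, Gal4 DNA-binding domain fused to ROR gamma, UAS-luciferase. Cmpd 1 hr RT → CuSO4 700 uM final → 20 hr RT → luciferase reagent 10 min → luminescence.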
# ELG1 DNA repair: inhibitors of ELG1-dependent DNA repair in HEK293T cells. HEK293T ELG1-luciferase reporter, luminescence, 16 h; DNA damage induced by 5-fluorouridine. Potency, µM (top dose mostly 46.1 µM), for the others: at the top dose activity change, negative = inhibition, usual class: inhibitors. 330,000 compounds, 2.3% hits. AID 504467; further: potency means the concentration at half of the fitted maximal effect; nearly all actives have a fitted effect of over 55% in size
#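 Reporter activity after DNA damage by 5-fluorouridine is monitored. Compound-treated cells incubate 16 hr at 37 °C, then ONE-Glo is added for 30 min before luminescence reading.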
# VP16 counter: inhibits Gal4-VP16 luciferase reporter, ROR gamma counter-screen; Drosophila S2 Gal4-VP16 UAS-luciferase, luminescence, 20 h; Potency, µM (highest dose often 53.6 µM), inactives show at the highest dose activity, negative = inhibition, actives largely listed as inhibitors; 310,000 compounds, 3.5% hits;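 further: Gal4-VP16 expression switched on by copper sulfate through the metallothionein promoter; potency means the concentration at half of the fitted maximal effect; nearly all actives have a fitted effect of over 50% in size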
# Coupling enz: inhibits coupling enzyme system, counter-screen for aldolase hits; 290,000 compounds, 0.67% hits; coupling enzyme system counterscreen, AmpLite Red fluorescence; activity change, negative = inhibition, % at 58.2 µM, hits read low; in the data active means activity change below about -30%
#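 Coupling enzymes only (glyceraldehyde-3-phosphate) + compound, at 57.5 uM final, 10 min RT; add substrate/coupling/AmpLite Red mix, 20 min RT; fluorescence ex 525/em 598 nm. Actives flag coupling-system interference.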
# TSHR antag: antagonists of human thyroid stimulating hormone receptor; AID 504810; TSHR-expressing cells, TSH-stimulated cAMP HTRF, 2 h; stronger effect = lower value; 330,000 compounds, 0.2% hits; activity change, negative = inhibition, % at 11.5 µM;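 active means activity change below a set negative limit, meaning inhibition stronger than a set level, cut at about -70% in these data; inconclusive means activity change between two set negative limits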
#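 Read-out is FRET at 665 nm (cryptate excitation 337 nm) from a cryptate-tagged anti-cAMP antibody, competed by cell cAMP against cAMP-d2. Compounds are tested on freshly harvested TSHR cells challenged with 4nM TSH (EC80) for 2 hours at 37 deg C.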
# * marks the source's active call; other numbers are inactive results; ? = inconclusive; · = no result shown; [ ] = dose if it differs, or a comment. Most compounds without a hit are left out; they make up all but 8% or so of the library. Unless noted, the call rests on the fitted dose curve; in most records, active means well fitted curve in the direction sought with a large enough effect; inconclusive means small, poorly fitted or top-dose-only effect, or another doubt; inactive means no such curve, though single readings can be large; an effect the other way counts as inactive or inconclusive. On the % scale 0 is the no-effect control and ±100 the full control effect.
SMILES,RORgamma inh,ELG1 DNA repair,VP16 counter,Coupling enz,TSHR antag
Cc1ccc(S(=O)(=O)N[C@H]2COC(=O)C/C=C\[C@@H](C)[C@H](NS(=O)(=O)c3ccc(C)cc3)COC(=O)C/C=C\[C@H]2C)cc1,-8%[10 µM],·,-4%[10 µM],0,·
COC(=O)c1[nH]c2cccc(OC)c2c1NC(=O)CN1CCN(c2cccc(OC)c2)C(C)C1 (stereo not drawn),-32%,13µM*,0%[0.365 µM],3,-2
C=CCn1c(-c2ccco2)n[nH]c1=S,10µM*,-3%,?,0,8
Cc1cccc(NC(=S)N(CCN(C)C)Cc2cccs2)c1,11µM*,4%,-1%[10 µM],1,-1
O=C(N/N=C/c1ccc(O)cc1O)c1ccncc1,-23%,?,0%,0,-5
COc1ccc(-c2cc(C(=O)N/N=C/c3cccnc3)c3ccccc3n2)cc1,-36%,?,-11%,·,-1
O=C(c1ccccc1O)N1N=C(C(F)(F)F)CC1(O)c1ccc([N+](=O)[O-])cc1 (stereo not drawn),11µM*,?,10µM*,-2,0
O=C(O)CCN1CC2([N+](=O)[O-])C=CC(=O)C([N+](=O)[O-])(C1)C2CC(=O)c1ccccc1 (stereo not drawn),1%,-4%,-7%,-52*,33
Cc1ccccc1-n1nnnc1Sc1nnnn1-c1ccccc1,?,?,?,1,2
CCOc1ccc(CN(C)C(=O)CCc2ccc(S(=O)(=O)N3CCCCCC3)cc2)cc1,·,7.9µM*,·,·,-21
O=C(NNC(=O)C1CC1c1ccccc1)c1cccc([N+](=O)[O-])c1 (stereo not drawn),25%,8%,-13%,3,4
Cc1ccc(NC(=S)Nc2ccccn2)c(C)c1,0.79µM*,?,6.3µM*,0,3
Cn1c(=O)c(-c2ccc(F)c(F)c2)nc2cncnc21,-5%,·,-5%,6,·
CN(C)C(=O)c1cc(C(=O)c2ccc(F)cc2F)c[nH]1,23%,?,-1%,-1,-3
COc1ccc(-c2cc(C(F)(F)F)nc(S(=O)(=O)CCC(=O)N3CCOCC3)n2)cc1,8.9µM*,?,?,4,5
Cc1ccc(N2C(=O)N3[C@H](c4ccc(F)cc4)[C@@H]4C(=O)N(C5CCCCC5)C(=O)[C@@H]4[C@]3(C)C2=O)cc1,39%,5%,-6%,-3,-1
CNc1ccc(-c2nc3ccccc3s2)cc1,1.4µM*,·,?,-9,·
COc1ccc(/C=C2\SC(=S)N(CCC(=O)NCCCN3CCOCC3)C2=O)cc1,9%,-5%,19%,-2,3
CCOC(=O)C(=O)N1CCC(Cc2ccccc2)CC1,-9%,-7%,20%,5,-10
COc1ccccc1N1CCN(C(c2ccc(Cl)cc2)c2nnnn2C(C)(C)C)CC1 (stereo not drawn),-123%,?,22µM*,0,-9
S=c1[nH]nc(Cc2cccs2)n1-c1ccccc1Cl,6.3µM*,6%,?,-1,-12
COc1ccc2[nH]cc(CCNc3ncnc4ccc(-c5ccc6c(c5)OCO6)cc34)c2c1,33%,·,-2%,-1,·
OC(COc1ccccc1)CSc1ncn[nH]1 (stereo not drawn),11%,11%,-18%,1,9
COC(=O)CCCC1=CC2=CC(=O)C(C)(OC(=O)c3cccs3)C(=O)C2=CN1c1ccccc1 (stereo not drawn),·,·,·,-11,·
CO[C@H]1COC(=O)C/C=C\[C@@H](C)[C@H](OC)COC(=O)CCC[C@@H]1C,14%[10 µM],·,-15%[10 µM],2,·
SMILES,RORgamma inh,ELG1 DNA repair,VP16 counter,Coupling enz,TSHR antag
Cc1ccc(Nc2cc(C)c3ccc(O)cc3n2)cc1C,-3%,?,?,-7,1
N#CCCC(CCC#N)C1=NCCc2ccccc21,0%,0%,6%,2,3
O=c1c(-c2ccc(O[C@@H]3O[C@H](CO)[C@@H](O)[C@H](O)[C@H]3O)cc2)coc2cc(O)cc(O)c12,6%,·,-16%,6,·
CCSc1nc2sc3c(c2c(=O)[nH]1)CC(C)(CC)OC3 (stereo not drawn),13%,21%,-16%,2,-4
CCN(CC)S(=O)(=O)c1cc(NC(=O)CSc2nc3c(cc2C#N)C(=O)CC(C)(C)C3)ccc1C,15%,21µM*,24%,-5,-15
N#C/C(=C(/O)c1cccs1)c1nnc2n1CCCCC2,10µM*,7%,?,2,15
CCOc1ccc(S(=O)(=O)Nc2ccccc2C(=O)N/N=C/c2c(OC)ccc3ccccc23)cc1,6.3µM*,-4%,5.6µM*,3,?
CC(C)c1ccc(C(=O)COC(=O)C(O)c2ccccc2)cc1 (stereo not drawn),·,-1%,·,·,5
CC(C)(C)C(=O)Cn1c(=N)n(Cc2ccccc2Cl)c2ccccc21,4.5µM*,4%,?,1,-3
CC(C)C(C(=O)NCC1CCCO1)N(Cc1ccccc1)C(=O)CNS(=O)(=O)c1ccccc1 (stereo not drawn),-24%,3%,-9%,-1,34
CCCCc1ccc(-n2c(Cc3cccs3)n[nH]c2=S)cc1,1.4µM*,?,?,6,-7
CC(=O)Nc1ccc(C2C(C)CCC3C(=O)N4C(CCC(C)[C@@H]4c4ccc(NC(C)=O)cc4)C(=O)N32)cc1 (stereo partly drawn),-5%[10 µM],·,2%[10 µM],0,·
CCCCn1c(N)c(N(CC(C)C)C(=O)c2cc(-c3ccncc3)nc3ccccc23)c(=O)[nH]c1=O,·,12%,·,·,15
COc1ccc(NC(=O)CCc2nc3ccccc3c(=O)[nH]2)cc1S(=O)(=O)N1CCCCC1,·,26µM*,·,·,-7
O=C(COc1ccc(Cl)cc1)NCCNC(=O)c1ccccn1,1%,-5%,-9%,-1,-4
O=C(N/N=C/C=C\c1ccccc1[N+](=O)[O-])c1ccccn1,?,?,-7%,3,4
CN(C)c1ccc2c3c(ccc(N(C)C)c13)COC2,-5%,6%,-14%,-13,23
O=C(NC(=S)Nc1cccc2cnccc12)c1ccccc1,10µM*,?,?,-29,-25
Nc1ccc(Br)cc1C(=O)O,2.8µM*,1%,1.4µM*,0,2
Cc1cccc(SCC(=O)Nc2ccc3c(c2)OCCO3)c1,?,?,?,-4,-2
CCOc1cc2[nH]c(=S)n(CCOC)c(=O)c2cc1OCC,2.8µM*,3%,8.9µM*,-2,-2
COc1cccc(/C=N/NC(=S)Nc2cccc(S(=O)(=O)N(C)C)c2)c1,1.6µM*,-4%,4.5µM*,-10,0
COc1ccc2[nH]cc(CCNc3ncncc3-c3ccoc3)c2c1,-6%,·,11µM*,-5,·
CCc1ccc(OCc2n[nH]c(=S)n2C(C)CCCC(C)C)cc1 (stereo not drawn),6.3µM*,-15%,-22%,-5,-14
